CSC inhib – blocks cancer stem cells | cancer stem cell-like cells viability, luminescence | inhibition, % at 7.5 µM | 300,000 compounds, 1.1% hits; in the data active = inhibition above about 75%; inconclusive = no clear call, values can overlap the other calls; tested in HMLE shEcad cells
Calb FLC – affects C. albicans growth with fluconazole; 300,000 compounds, 0.57% hits; C. albicans CaCi-2 (fluconazole-resistant clinical isolate) + fluconazole, Alamar Blue growth, 48 h; AID 1979; growth inhibition, % (no concentration beside the values);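 active = growth inhibition above about 58% in most replicates, limit read from the data, passing the limit was not always enough; inconclusive = exactly half the replicates above a set limit; inactive = most replicates below a set limit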;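 note: all wells also contain fluconazole at 8 µg/ml as a sub-toxic cotreatment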
Mdm2-MdmX inh – disrupts the human Mdm2-MdmX interaction; O15151+Q00987; SaOS-2 split-luciferase Mdm2/MdmX complementation, luminescence; inhibition, % at 8 µM; 330,000 compounds, 3% hits; AID 485346;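 active = inhibition of at least 50% at 8 µM in the primary screen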
Beta apoptosis – beta cell apoptosis inhibition. INS-1E cytokine-induced death, ATP luminescence, 48 h; percent of positive-control rescue, neutral wells zero. protection from apoptosis, % (concentration not given with the values). 300,000 compounds, 0.8% hits. AID 435005;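 active = Every replicate reaches about 75%, or at least half do and their mean reaches it too, limit read from the data; inconclusive = At least half of replicates reach the limit but their mean does not; inactive = Under half of replicates reach the limit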;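 note: higher means more ATP so stronger rescue from cytokine killing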
MPTP inh – permeability transition pore inhibition; inhibition, % at 10 µM; 360,000 compounds, 1.4% hits; AID 602449; isolated mouse mitochondria, Ca2+ swelling absorbance, 30 min;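 active = inhibition of 50% or more, scaled per plate between neutral and stimulator controls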
Of the large screens only hits and unclear results are named; the others gave an inactive call. Shown are actives, neighbours in structure and some others; about 4.8% of the full set was active somewhere.

O=C(CSc1cccc[n+]1[O-])Nc1ccc2c(c1)OCO2	none
COc1cc(C2C(C#N)=C(N)OC3=C2C(=O)CC(C)(C)C3)cc2c1OCO2 (stereo unspecified)	none
Clc1ccc(-c2cc(-c3nnc4n3CCCCC4)c3ccccc3n2)cc1	Beta apoptosis 99.5
O=S1(=O)CCN(Cc2cccnc2)CC1	none (no result: CSC inhib, Calb FLC, Mdm2-MdmX inh, Beta apoptosis)
C=CCn1c(=NC(=O)c2ccc(S(=O)(=O)N3CCc4ccccc4C3)cc2)sc2cc(S(N)(=O)=O)ccc21	Calb FLC inconclusive (no result: CSC inhib)
Cc1ccc(NC(=O)c2noc(C(C)C)c2[N+](=O)[O-])cc1	Calb FLC 92
CC(C)(C)C1CCC(=O)N(CCC#N)CC1 (stereo unspecified)	none
CC(C)NC(=O)COC(=O)c1cccc(NS(=O)(=O)/C=C/c2ccccc2)c1	Calb FLC 103
O=C(CCc1ccccc1)c1ccc2c(c1)OCCCO2	none
CCC(C)n1c(-c2cccs2)nc2nc3ccccc3nc21 (stereo unspecified)	CSC inhib 64
COCCNC(=O)C1(C)CCCN(C(=O)c2ccccc2OC(F)(F)F)C1 (stereo unspecified)	none (no result: CSC inhib, Calb FLC, Mdm2-MdmX inh, Beta apoptosis)
CCCCCCCCCCOC(=O)C[N+](C)(C)C/C=C(/C)Cl	Beta apoptosis 113.4
CCNC(=O)C1(C)CCCN1C(=O)c1cc(OC)c(OC)c(OC)c1 (stereo unspecified)	none (no result: CSC inhib, Calb FLC, Mdm2-MdmX inh, Beta apoptosis)
Brc1ccc(-c2ccc(/C=N/Nc3nncc(-c4ccccc4)n3)o2)cc1	none
O=C(NNc1ccc([N+](=O)[O-])cc1)c1ccccc1Cl	Calb FLC 92
CCCCc1ccc(N=N/C(C(=O)Nc2ccc(NC(C)=O)cc2OC)=C(/C)O)cc1	CSC inhib 80.0
COc1ccc(-c2cc3ccccc3oc2=O)cc1NC(=O)c1ccc([N+](=O)[O-])o1	Beta apoptosis 82.1 (no result: CSC inhib)
COc1cc2cc(CCCOC(=O)c3ccc4c(c3)OCO4)oc(=O)c2cc1OC	none (no result: Calb FLC)
COc1ccc(-c2nnc(CSc3nnc(-c4ccncc4)n3C3CCCCC3)o2)cc1OC	none
COc1cccc(CNc2nc(NC(C)C)nc3ccsc23)c1	none (no result: CSC inhib, Calb FLC, Mdm2-MdmX inh, Beta apoptosis)
COC(=O)[C@]1(Cc2ccccc2)N[C@H](c2ccc(-c3cccc(Cl)c3)c(OC)c2)[C@@H]2C(=O)N(C)C(=O)[C@@H]21	none (no result: CSC inhib, Calb FLC, Mdm2-MdmX inh, Beta apoptosis)
Cc1ccc(C)c(N2CCN(C(=O)c3ccc4c(c3)c(C)c(C)n4C)CC2)c1	CSC inhib 82.1
O=C(Nc1ccc(Cl)c(C(F)(F)F)c1)[C@@H]1CC=C[C@@H]2CCN(Cc3ccccc3)C(=O)[C@@H]21	none
COc1ccc(Nc2nc(-c3cccs3)nc3ccccc23)cc1	CSC inhib 78, Calb FLC inconclusive
CCCCN1CC[C@H]2C=CC[C@@H](C(=O)Nc3ccc(Cl)c(C(F)(F)F)c3)[C@H]2C1=O	Calb FLC 109.4
CCN1C(=O)C(CC(=O)Nc2ccc(F)cc2)N(CCCN2CCN(c3ccc(F)cc3)CC2)C1=S (stereo unspecified)	CSC inhib 105.2
Oc1ccc(/C=N/Nc2ccnc3cc(Cl)ccc23)cc1O	Calb FLC 100
CC(=O)Nc1ccc(NC(=O)CCCN2C(=O)c3ccccc3C2=O)cc1	Calb FLC 108
Cc1ccc(C)c(/C=C/C(=O)c2ccccc(=O)c2O)c1	CSC inhib 92.5, Calb FLC 98.2 (no result: Mdm2-MdmX inh)
COc1ccc(/C=N/N(c2ccccc2)c2ccccc2)cc1O	CSC inhib 81
Cc1ccc(S(=O)(=O)N2C[C@H]3C(=O)C[C@@H](c4ccccc4)N(S(=O)(=O)c4ccc(C)cc4)[C@H]3C[C@H]2c2cccs2)cc1	none (no result: CSC inhib, Calb FLC, Mdm2-MdmX inh, Beta apoptosis)
CCCn1c(CC)nc([N+](=O)[O-])c1Sc1ccc(F)cc1	Calb FLC 113
CCOC(=O)CNC(c1ccccc1)c1cc(Br)ccc1NC(=O)CCN1CCOCC1 (stereo unspecified)	Calb FLC 111
CC1(C(=O)Nc2ccc3c(c2)OCO3)Cc2c(-c3cccc(C(N)=O)c3)ccnc2O1 (stereo unspecified)	none (no result: CSC inhib, Calb FLC, Mdm2-MdmX inh, Beta apoptosis)
CC1(C(=O)NS(=O)(=O)c2ccc(Br)cc2)CCN1C(=O)C1CCCCC1 (stereo unspecified)	none (no result: CSC inhib, Calb FLC, Mdm2-MdmX inh, Beta apoptosis)
C/C(=N/NC(=O)c1cc(O)c(O)c(O)c1)c1ccc([N+](=O)[O-])cc1	Calb FLC 91 (no result: CSC inhib, Mdm2-MdmX inh, Beta apoptosis)
CCCCCCCCCc1conc1C(=O)/C=C/c1ccco1	none (no result: CSC inhib, Calb FLC, Mdm2-MdmX inh, Beta apoptosis)
Cc1noc(NS(=O)(=O)c2ccc(NS(=O)(=O)c3ccc(Cl)cc3)cc2)c1C	none (no result: Calb FLC)
S=C(Nc1ccccc1)Nc1ccc(OCc2ccccc2)cc1	none
CCCCOP(=O)(c1ccc(N(C)C)cc1)C(O)c1ccccc1F (stereo unspecified)	Calb FLC 95.1
Cc1ccc(Cn2c(-c3nonc3N)nc3ccccc32)cc1	none
COc1ccc(-c2nn(-c3ccccc3)cc2C(=O)Nc2nccs2)cc1	none
O=C(O)c1ccc(-c2nc(-c3ccc(Cl)c(Cl)c3)cs2)cc1	Calb FLC 89 (no result: CSC inhib)
CCOC(=O)c1ccc(NC(=O)NCc2cccnc2)cc1	Beta apoptosis 101
CC(=O)/C=C/n1c(=S)oc2ccccc21	Calb FLC inconclusive, Beta apoptosis 100 (no result: Mdm2-MdmX inh, MPTP inh)
COC(=O)[C@@]1(Sc2ccc(C)cc2)CC(=O)N[C@@H]1c1ccc(C(F)(F)F)cc1	none (no result: CSC inhib, Calb FLC, Mdm2-MdmX inh, Beta apoptosis)
O=C(NNc1ccccc1)C(=O)N1CCCCC1	CSC inhib 111 (no result: Beta apoptosis)
CCOC(=O)C1(C)CCCN(C(=O)c2c(-c3ccccc3)noc2C)C1 (stereo unspecified)	none (no result: CSC inhib, Calb FLC, Mdm2-MdmX inh, Beta apoptosis)
O=C(/C=C/c1ccco1)Nc1cc(Cl)ccc1C(=O)O	none
Cc1cccc(NC(=O)C(C)SCc2nc3sc4c(c3c(=O)[nH]2)CCCC4)n1 (stereo unspecified)	none
Cc1cc(C)n2nc(CNS(=O)(=O)c3ccc(F)c(C)c3)nc2n1	none
COCc1cc(C)nc(SCC[N+](C)(C)CC(=O)Nc2cccc(C(F)(F)F)c2)c1C#N	none
O=C(N/N=C/c1ccc(OCc2ccc(F)cc2)cc1)c1ccccc1	none
O=C(CNc1ccccc1F)N/N=C/C1CC=CCC1 (stereo unspecified)	Calb FLC 123
Cc1ccc(-c2nc(CS(=O)CC(=O)NCc3ccc4c(c3)OCO4)c(C)o2)cc1 (stereo unspecified)	CSC inhib 75.7
CCN(CC)CCCNC(=O)c1cc2c(Cl)nc3ccccc3c2s1	CSC inhib 77.4
CCOC(=O)C1=C(CN2CCN(C(=O)c3ccco3)CC2)NC(=O)NC1c1ccc(C)cc1 (stereo unspecified)	none
COc1cc(C(=O)N2CCN(c3ccccc3)CC2)c2ccccc2n1	none (no result: CSC inhib, Calb FLC, Mdm2-MdmX inh, Beta apoptosis)
COc1cc(CN2C[C@@H](CO)O[C@@H](n3cnc4c(NCCCO)ncnc43)C2)cc(OC)c1OC	none (no result: CSC inhib, Calb FLC, Mdm2-MdmX inh, Beta apoptosis)
CN1CCc2c(sc3nc(SCC(N)=O)n(-c4ccc(Cl)cc4)c(=O)c23)C1	Calb FLC 101 (no result: CSC inhib, Beta apoptosis)
CCOC(=O)c1ccc(S(=O)(=O)Nc2cc(S(=O)(=O)N3CCOCC3)ccc2O)cc1	none (no result: Calb FLC)
Cc1ccc(C(=O)COC(=O)CNC(=O)c2ccccc2)s1	none (no result: Calb FLC)
CCc1cc2ccc(C)cc2nc1SCC(=O)c1ccc(NC(C)=O)cc1	CSC inhib 87
C=CCn1c(SCC(=O)c2[nH]c(C)c(C(=O)OCC)c2C)nc2scc(-c3ccc(OC)c(OC)c3)c2c1=O	CSC inhib 93.0, Beta apoptosis 94.9 (no result: Mdm2-MdmX inh)

Screens as filed in PubChem.
